# Results reported in PubChem BioAssay (Tox21).
# Where “and” joins values, the source holds several entries; their conditions need not be identical. Equal entries are not always repeated. Records with an inconclusive call do not appear. Where a call stands in place of a potency, no number is given. Some structures have more than one record in an assay (separate samples or runs), and their calls can disagree. Calls of active or inactive are those of the source. Unless noted, calls come from the whole dose curve; as a rule, active = well fitted curve in the direction sought with a large enough effect in the repeat runs; inconclusive = weak or mixed curves; inactive = no such curve, though single readings can be large; an effect the other way counts as inactive or inconclusive.
# What was measured:
# [1] = qHTS assay to identify small molecule agonists of the RXR signaling pathway - cell viability counter screen (AID 1159529); note: nearly all actives have a fitted effect of over 50% in size; note: potency is the fitted concentration of half-maximal effect
# Method in brief: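 In this parallel viability measure, GeneBLAzer RXR-alpha HEK 293T cells (2% charcoal-stripped FBS) were given a 5 hr preincubation, treated with compounds 16 hr at 37 C, and read by CellTiter-Glo luminescence.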
# [2] = qHTS assay to identify small molecule antagonists of the retinoid acid receptor (RAR) signaling pathway - cell viability counter screen (AID 1159551); note: nearly all actives have a fitted effect of over 35% in size
# Method in brief: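 Cells (C3RL4) are plated, incubated overnight, dosed with compound in DMSO, then given retinol at 1 uM final. After 6 h at 37 C, CellTiter-Glo is added and luminescence read following 30 min at room temperature.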
# [3] = qHTS assay to identify small molecule antagonists of the estrogen related receptor (ERR) signaling pathway from Tox21 library - cell viability counter screen (AID 1224834); note: nearly all actives have a fitted effect of over 30% in size; note: potency is the fitted concentration of half-maximal effect
# Method in brief: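 ERR cells, 2,000/well; 6 h settle at 37 C/5% CO2; pin-tool compound transfer in DMSO; 17.5 h at 37 C; CellTiter-Fluor, 30 min; fluorescence intensity.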
# [4] = qHTS assay to identify small molecule agonists of the constitutive androstane receptor (CAR) signaling pathway - cell viability counter screen (AID 1224836); note: series mostly up to about 92 µM; nearly all actives have a fitted effect of over 45% in size
# Method in brief: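 Using CellTiter-Fluor, viability of HepG2 cells harbouring hCAR and CYP2B6-2.2kb was measured following 23 h incubation with a 15-concentration compound series plus PK11195 (0.75 uM final).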
# [5] = qHTS assay to identify small molecule antagonists of the constitutive androstane receptor (CAR) signaling pathway - cell viability counter screen (AID 1224837); note: nearly all actives have a fitted effect of over 45% in size; note: potency is the fitted concentration of half-maximal effect
# Method in brief: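 Viability was measured with CellTiter-Fluor in a HepG2 line carrying stably transfected hCAR and a CYP2B6-2.2kb construct. Cells were exposed for 23 hr at 37 C to 15 compound concentrations with 50 nM CITCO as agonist.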
# [6] = biological target: Nuclear receptor subfamily 1 group I member 3 (Homo sapiens) (UniProt Q14994); test: qHTS assay to identify small molecule antagonists of the constitutive androstane receptor (CAR) signaling pathway (AID 1224838);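 note: HepG2 cells stably expressing hCAR with CYP2B6 luciferase reporter stimulated by CITCO; nearly all actives have a fitted effect of over 40% in size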
# Method in brief: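 Antagonist mode used CITCO at a final 50 nM to activate CAR in human hepatoma HepG2 cells carrying stable hCAR and a 2.2 kb CYP2B6 promoter-luciferase construct. Compounds were tested at 15 concentrations over 24 h, with luminescence as the end point.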
# [7] = qHTS assay to identify small molecule antagonists of the estrogen related receptor signaling pathway with the pleiotropic PPARgamma coactivator (PGC) from Tox21 10K library - cell viability counter screen (AID 1224840; active = well fitted cell-killing curve with a large enough effect in the repeat runs, not every such curve was filed as active; note: nearly all actives have a fitted effect of over 40% in size; note: potency is the fitted concentration of half-maximal effect)
# Method in brief: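 Multiplexed viability counter screen in the PGC/ERR cell line: cells treated with DMSO-dissolved compounds for 17.5 hours at 37 C, then viability measured as CellTiter-Fluor fluorescence.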
# [8] = qHTS assay to identify small molecule antagonists of the estrogen related receptor signaling pathway with the pleiotropic PPARgamma coactivator (PGC) from Tox21 10K library (AID 1224841; call rule not given here; note: actives are mostly falling curves and most rising ones were filed inactive; nearly all actives have a fitted effect of over 50% in size; note: potency is the fitted concentration of half-maximal effect)
# Method in brief: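 Steps: plate 2,000 PGC/ERR cells per well; incubate 6 h at 37 C with 5% CO2; transfer compounds from DMSO stocks by pin tool; incubate 18 h at 37 C; add One-Glo; measure luminescence 30 min later.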
# [9] = qHTS assay to identify small molecule agonists of the estrogen related receptor signaling pathway with the pleiotropic PPARgamma coactivator (PGC) from Tox21 10K library (AID 1224842); note: nearly all actives have a fitted effect of over 15% in size; note: potency is the fitted concentration of half-maximal effect
# Method in brief: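 Luminescence from One-Glo (30 min, room temperature) measured after PGC/ERR cells had 18 h at 37 C with pinned compound (23 nL in DMSO). Cells had been seeded at 2,000 per well and pre-incubated 6 h.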
# [10] = biological target: Thyrotropin receptor (Homo sapiens) (UniProt P16473); test: qHTS assay to identify small molecule agonists of the thyroid stimulating hormone receptor (TSHR) signaling pathway (AID 1224843; calls by dose curve; note: nearly all actives have a fitted effect of over 45% in size; note: potency is the fitted concentration of half-maximal effect)
# Method in brief: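 Agonist activity read as cAMP rise via d2/cryptate HTRF competition, 1 h room-temperature detection, in HEK293 cells expressing TSHR. Fifteen-point titrations, each run in triplicate, with a 30 min room-temperature incubation beforehand.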
# [11] = biological target: Luciferin 4-monooxygenase (Photinus pyralis) (UniProt P08659); test: qHTS assay to identify small molecule inhibitors of firefly luciferase (AID 1224835); note: nearly all actives have a fitted effect of over 25% in size; note: potency is the fitted concentration of half-maximal effect
# Method in brief: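 Inhibition of purified Photinus luciferase is measured by luminescence. Substrate levels (D-luciferin, ATP) sit at their KM values. Each compound is tested in a concentration series.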
# [12] = biological target: Nuclear receptor subfamily 1 group I member 3 (Homo sapiens) (UniProt Q14994); test: qHTS assay to identify small molecule agonists of the constitutive androstane receptor (CAR) signaling pathway (AID 1224839); note: nearly all actives have a fitted effect of over 15% in size; note: potency is the fitted concentration of half-maximal effect
# Method in brief: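 Double-stable HepG2 cells (hCAR, CYP2B6-2.2kb) seeded 4 h before compound addition. Exposure 24 h with 0.75 uM PK11195 final. Luciferase detected by ONE-Glo.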
# [13] = qHTS assay to identify small molecule antagonists of the retinoic acid receptor (RAR) signaling pathway (AID 1159552; note: nearly all actives have a fitted effect of over 50% in size)
# Method in brief: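 C3RL4 RARE-luc cells, overnight plating; retinol 1 uM final added right after compound; 6 hr 37 C; luciferase read at 30 min RT.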
# [14] = qHTS assay to identify small molecule agonists of the retinoic acid receptor (RAR) signaling pathway (AID 1159553)
# Method in brief: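 Seed C3RL4 reporter cells at 1,000 per well and incubate overnight at 37 C. Add compounds in DMSO, incubate 6 hr. Add luciferase reagent, wait 30 min at room temperature, read luminescence.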
# [15] = qHTS assay to identify small molecule antagonists of the estrogen related receptor (ERR) signaling pathway - cell viability counter screen (AID 1224818); note: series mostly up to about 46 µM
# Method in brief: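 ERR cells, 2,000/well; 6 h settle at 37 C/5% CO2; compound pin transfer (DMSO); 17.5 h at 37 C; CellTiter-Fluor, 30 min, fluorescence read.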
# [16] = qHTS assay to identify small molecule antagonists of the estrogen related receptor signaling pathway with the pleiotropic PPARgamma coactivator (PGC) cell viability counter screen (AID 1224822;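 note: series mostly up to about 46 µM; viability read after 17.5 h compound exposure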)
# Method in brief: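 Multiplexed viability counter screen run in PGC/ERR cells treated with compounds for 17.5 h at 37 C; live-cell protease signal measured by CellTiter-Fluor fluorescence.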
# [17] = qHTS assay to identify small molecule agonists of the estrogen related receptor (ERR) signaling pathway (AID 1224820)
# Method in brief: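 An ERR cell line provided by NTP was seeded at 2,000 cells per well and allowed to settle for 6 h before compounds in DMSO were added. After 18 h at 37 C, luciferase activity was measured by One-Glo luminescence.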
# [18] = tested on: estrogen-related receptor alpha (ERRalpha) with PGC-1alpha coactivator, human; test: qHTS assay to identify small molecule antagonists of the estrogen related receptor signaling pathway with the pleiotropic PPARgamma coactivator (PGC) (AID 1224821; calls by dose curve;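 note: series mostly up to about 46 µM; lower luminescence signal means antagonism of PGC/ERR signalling; nearly all actives have a fitted effect of over 50% in size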)
# Method in brief: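 A PGC/ERR cell line supplied by NTP is seeded, allowed 6 h at 37 C, and treated with test compounds in DMSO for 18 h. Signal is then measured as luciferase luminescence using One-Glo.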
# [19] = qHTS assay to identify small molecule agonists of the estrogen related receptor signaling pathway with the pleiotropic PPARgamma coactivator (PGC) (AID 1224823)
# Method in brief: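 Compounds dissolved in DMSO are added by pin tool to PGC/ERR cells that have settled for 6 h, and incubation continues 18 h at 37 C. Reporter output is measured as One-Glo luminescence.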
# Luciferin 4-monooxygenase (Photinus pyralis), sequence (P08659 whole entry, looked up): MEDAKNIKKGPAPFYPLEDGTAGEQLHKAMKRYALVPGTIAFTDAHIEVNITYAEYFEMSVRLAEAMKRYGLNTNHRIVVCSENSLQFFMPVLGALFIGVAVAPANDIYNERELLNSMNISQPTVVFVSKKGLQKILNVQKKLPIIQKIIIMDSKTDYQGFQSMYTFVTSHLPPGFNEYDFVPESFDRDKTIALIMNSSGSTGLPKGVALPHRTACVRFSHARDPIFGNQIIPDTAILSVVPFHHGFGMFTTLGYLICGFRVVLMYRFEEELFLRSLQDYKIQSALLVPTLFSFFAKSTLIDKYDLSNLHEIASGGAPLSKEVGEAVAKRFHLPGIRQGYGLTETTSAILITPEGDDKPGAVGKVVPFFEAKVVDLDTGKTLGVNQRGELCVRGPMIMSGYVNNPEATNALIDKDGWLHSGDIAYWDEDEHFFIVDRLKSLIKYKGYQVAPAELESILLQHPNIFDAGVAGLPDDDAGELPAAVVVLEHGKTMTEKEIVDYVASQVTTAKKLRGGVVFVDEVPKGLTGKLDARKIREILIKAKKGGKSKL
# Nuclear receptor subfamily 1 group I member 3 (Homo sapiens), sequence (Q14994 whole entry, looked up): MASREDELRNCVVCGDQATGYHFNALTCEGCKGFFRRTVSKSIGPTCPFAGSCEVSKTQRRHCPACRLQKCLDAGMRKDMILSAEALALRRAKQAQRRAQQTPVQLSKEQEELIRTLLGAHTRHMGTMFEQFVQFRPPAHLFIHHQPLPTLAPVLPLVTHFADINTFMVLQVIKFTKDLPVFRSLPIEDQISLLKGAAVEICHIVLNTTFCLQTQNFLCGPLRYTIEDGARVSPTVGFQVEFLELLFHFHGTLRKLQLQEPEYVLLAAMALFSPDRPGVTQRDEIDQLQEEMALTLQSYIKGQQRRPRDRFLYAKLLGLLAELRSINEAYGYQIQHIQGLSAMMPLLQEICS
# Thyrotropin receptor (Homo sapiens), sequence (P16473 whole entry, looked up): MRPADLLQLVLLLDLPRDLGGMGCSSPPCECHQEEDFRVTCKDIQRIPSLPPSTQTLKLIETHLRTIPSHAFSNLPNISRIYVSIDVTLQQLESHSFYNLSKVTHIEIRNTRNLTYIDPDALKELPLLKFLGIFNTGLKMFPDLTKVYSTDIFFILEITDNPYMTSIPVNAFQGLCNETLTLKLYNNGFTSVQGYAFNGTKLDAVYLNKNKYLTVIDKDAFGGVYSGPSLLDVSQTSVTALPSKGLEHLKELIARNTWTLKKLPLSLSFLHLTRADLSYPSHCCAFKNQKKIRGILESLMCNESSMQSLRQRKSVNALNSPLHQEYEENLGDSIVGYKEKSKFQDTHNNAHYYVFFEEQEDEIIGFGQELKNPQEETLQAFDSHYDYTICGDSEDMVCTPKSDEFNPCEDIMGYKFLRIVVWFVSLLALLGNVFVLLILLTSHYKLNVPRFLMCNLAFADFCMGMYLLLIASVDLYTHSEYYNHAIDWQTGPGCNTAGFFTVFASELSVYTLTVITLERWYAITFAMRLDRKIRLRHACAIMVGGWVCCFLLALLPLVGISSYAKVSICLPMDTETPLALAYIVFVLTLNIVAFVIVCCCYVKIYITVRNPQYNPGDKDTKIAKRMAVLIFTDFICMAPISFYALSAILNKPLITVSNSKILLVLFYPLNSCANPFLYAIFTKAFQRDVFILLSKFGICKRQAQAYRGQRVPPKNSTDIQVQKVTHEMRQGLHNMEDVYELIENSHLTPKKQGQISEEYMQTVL
smiles,measurement,setting,value
CCCCC/C=C/C=C/C=O,Potency,[1],inactive
same,Potency,[2],inactive
same,Potency,[3],inactive
same,Potency,[4],inactive
same,Potency,[5],inactive
same,Potency,[6],inactive
same,Potency,[7],inactive
same,Potency,[8],inactive and 54.5 µM (active)
same,Potency,[9],inactive
same,Potency,[10],inactive
COC(=O)CCC(=O)OC,Potency,[1],inactive
same,Potency,[2],inactive
same,Potency,[3],inactive
same,Potency,[11],inactive
same,Potency,[4],inactive
same,Potency,[5],inactive
same,Potency,[6],inactive
same,Potency,[12],inactive
same,Potency,[7],inactive
same,Potency,[8],inactive
same,Potency,[9],inactive
same,Potency,[10],inactive
COC(=O)Nc1nc2ccc(S(=O)c3ccccc3)cc2[nH]1 (centres undefined),Potency,[1],inactive
same,Potency,[2],inactive
same,Potency,[4],inactive
same,Potency,[5],inactive
same,Potency,[6],inactive
same,Potency,[12],inactive and 6.68 µM (active)
same,Potency,[7],inactive
same,Potency,[8],inactive
same,Potency,[9],inactive and 11.9 µM (active)
c1ccc2c(c1)Oc1ccccc1S2,Potency,[1],inactive
same,Potency,[2],inactive
same,Potency,[3],inactive
same,Potency,[11],72.1 µM (active)
same,Potency,[4],inactive
same,Potency,[5],inactive
same,Potency,[6],inactive
same,Potency,[10],inactive
O=C(COc1ccc(Cl)cc1)N1CCN(Cc2ccc3c(c2)OCO3)CC1,Potency,[1],inactive
same,Potency,[2],inactive
same,Potency,[3],inactive
same,Potency,[11],inactive
same,Potency,[5],inactive
same,Potency,[6],inactive
same,Potency,[12],inactive
same,Potency,[7],inactive
same,Potency,[8],43.3 µM (active)
same,Potency,[9],inactive
same,Potency,[10],inactive
COc1c(Cl)c(Cl)c(Cl)c(Cl)c1Cl,Potency,[1],inactive
same,Potency,[2],inactive
same,Potency,[3],inactive
same,Potency,[11],inactive
same,Potency,[4],inactive
same,Potency,[5],inactive
same,Potency,[6],inactive
same,Potency,[7],inactive
same,Potency,[8],inactive
same,Potency,[9],inactive
same,Potency,[10],inactive
COc1ccccc1/C=C/C=O,Potency,[1],inactive
same,Potency,[2],inactive
same,Potency,[11],inactive
same,Potency,[5],inactive
same,Potency,[7],inactive
same,Potency,[10],31.4 µM (active) and 54.5 µM (active)
COC(C)COC(C)COC(C)CO (centres undefined),Potency,[1],inactive
same,Potency,[2],inactive
same,Potency,[3],inactive
same,Potency,[5],inactive
same,Potency,[6],inactive
same,Potency,[12],inactive
same,Potency,[7],inactive
same,Potency,[8],inactive
same,Potency,[9],inactive
same,Potency,[10],inactive
CN(C)CCN(Cc1cccs1)c1ccccn1,Potency,[2],inactive
same,Potency,[13],inactive
same,Potency,[14],inactive
same,Potency,[15],inactive
same,Potency,[16],inactive
same,Potency,[3],inactive
same,Potency,[11],inactive
same,Potency,[4],inactive
same,Potency,[5],inactive
same,Potency,[10],inactive
CC(C)=CCC/C(C)=C\CO,Potency,[1],inactive
same,Potency,[2],inactive
same,Potency,[3],inactive
same,Potency,[11],inactive
same,Potency,[4],inactive
same,Potency,[5],inactive
same,Potency,[7],inactive
same,Potency,[10],inactive
CCCCc1oc2ccccc2c1C(=O)c1cc(I)c(OCCN(CC)CC)c(I)c1,Potency,[1],12.4 µM (active) and 16.9 µM (active)
same,outcome,[17],inactive
same,Potency,[18],inactive
same,outcome,[19],inactive
same,Potency,[3],48.9 µM (active) and 29.8 µM (active)
same,Potency,[11],inactive
same,Potency,[5],43.6 µM (active)
same,Potency,[7],43.6 µM (active)
same,Potency,[8],inactive
same,Potency,[9],inactive
same,Potency,[10],inactive
O=CCCCC=O,Potency,[1],inactive
same,Potency,[2],inactive
same,Potency,[3],inactive
same,Potency,[11],inactive
same,Potency,[4],inactive
same,Potency,[5],inactive
same,Potency,[6],inactive
same,Potency,[12],inactive
same,Potency,[8],inactive
same,Potency,[9],inactive
Nc1ccc(S(=O)(=O)Nc2cnc3ccccc3n2)cc1,Potency,[1],inactive
same,Potency,[2],inactive
same,Potency,[3],inactive
same,Potency,[4],inactive
same,Potency,[5],inactive
same,Potency,[6],inactive
same,Potency,[7],inactive
same,Potency,[10],inactive
C#C[C@]1(O)CC[C@H]2[C@@H]3CCC4=Cc5oncc5C[C@]4(C)[C@H]3CC[C@@]21C,Potency,[1],21.9 µM (active)
same,Potency,[2],inactive
same,Potency,[3],30.6 µM (active) and 26.6 µM (active)
same,Potency,[11],inactive
same,Potency,[5],inactive
same,Potency,[6],inactive
same,Potency,[8],24.3 µM (active) and 23.7 µM (active)
same,Potency,[9],inactive
c1ccc2c(c1)c1cccc3ccc4cccc2c4c31,Potency,[1],inactive
same,Potency,[2],inactive
same,Potency,[3],inactive
same,Potency,[11],inactive
same,Potency,[5],inactive
same,Potency,[6],inactive
same,Potency,[7],inactive
same,Potency,[10],inactive
COC(=O)c1ccccc1,Potency,[1],inactive
same,Potency,[2],inactive
same,Potency,[3],inactive
same,Potency,[4],inactive
same,Potency,[5],inactive
same,Potency,[10],inactive
CC1=CCC(C(C)(C)O)CC1 (centres undefined),Potency,[1],inactive
same,Potency,[2],inactive
same,Potency,[3],inactive
same,Potency,[11],inactive
same,Potency,[4],inactive
same,Potency,[5],inactive
same,Potency,[7],inactive
same,Potency,[10],inactive
